Source: PubChem BioAssay
MEKK3 PB1 HTS: MEKK3-MEK5 PB1 interaction, increase or decrease; binding response (% of control), % at 10 µM; hit rate 1.4% among 290,000; bead-based flow cytometry, Alexa488-MEK5 binding to MEKK3; actives lie on both sides; 0 = blocked by unlabeled MEK5, 100 = vehicle; Q99759;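 active = binding response more than 3 SD above or below the average of its plate-row segment, actives on both sides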;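 note: Alexa488 bead fluorescence after subtracting the streptavidin-only scavenger bead signal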
CRFR2-BP antag: antagonists of CRF-binding protein/CRF-R2 receptor complex | HEK293 CRF-R2/CRF-BP, CRF-induced calcium fluorescence | inhibition, % at 11.8 µM | hit rate 0.59% among 350,000 | AID 588475;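 active = inhibition of the ligand-induced calcium signal above about 50% at the single tested concentration, limit read from the data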
CRFBP-R2 agonist: agonists of human CRF-binding protein/CRF-R2 receptor complex. HEK293 CRF-R2/CRF-BP, calcium dye fluorescence (FLIPR); percent of saturating CRF peptide response. activation, % at 13.2 µM. hit rate 0.46% among 350,000;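 active = activation of at least 50%, plus an integration ratio under a set limit after plate pattern correction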;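 note: plate controls were neutral control wells without compound for no effect and CRF at EC100 for full effect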
MEKK2 mut-MEK5: signal of MEK5 binding to mutant human MEKK2 PB1 domain. bead flow cytometry, Alexa488-MEK5 binding to MEKK2 mutant. percent response, % at 10 µM. hit rate 0.35% among 290,000. AID 1530; in the data active = percent response above about 24%, passing the limit was not always enough
MEKK2 WT-MEK5: raises or lowers MEK5 binding to wildtype human MEKK2 PB1 domain. Q9Y2U5. bead flow cytometry, Alexa488-MEK5 binding to MEKK2 WT; actives lie on both sides. binding response (% of control), % at 10 µM. hit rate 1.1% among 290,000; in the data active = binding response below about 67% or above about 130%
ABCB6 inh 2: human ABCB6 transporter inhibition; K562-ABCB6 porphyrin accumulation, flow cytometry, 1 h; hits give low values; hit rate 0.19% among 360,000; Q9NP58; fluorescence ratio to DMSO, % at 10 µM;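 active = fluorescence ratio to DMSO below 75%, the collection mean minus 3 SD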;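 note: signal is porphyrin accumulated inside mitochondria; 100% equals median channel fluorescence of DMSO control wells; lower ratio means ABCB6 inhibition with less porphyrin fluorescence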
The depositor's hits bear a star; i = inactive; x = no result shown; + = active, no number; [ ] = remark or other dose. The list is not random: actives were taken first. Their share in the collection is about 2.9%.

SMILES	MEKK3 PB1 HTS	CRFR2-BP antag	CRFBP-R2 agonist	MEKK2 mut-MEK5	MEKK2 WT-MEK5	ABCB6 inh 2
CCOc1ccc(NCc2cccn2-c2nnc(N3CCC(C(=O)NCCCN4CC(C)CC(C)C4)CC3)s2)cc1 (stereo not drawn)	105	2	0	23	137*	103
CSc1ncnc2c1ccn2CC(=O)Nc1ccc(C)c(C)c1	x	-2	0	x	x	102
Cc1nn(Cc2ccc(Cl)cc2)c(C)c1NC(=O)CCCn1nc(C)c([N+](=O)[O-])c1C	97	29	2	-1	98	95
C#CCOCCOCCOCCNc1nc(N2CCN(C(=O)CCCCCCCCCCNC(=O)[C@H](CCCCN)n3cc(CCO)nn3)CC2)nc(N2CCN(C(=O)CCCCCCCCCCNC(=O)[C@H](CCCCN)n3cc(C[C@@H](C)CC)nn3)CC2)n1	x	-145	146*	x	x	x
CC(NC(=O)C1CCCN1S(=O)(=O)c1cccc2nsnc12)c1ccccc1 (stereo not drawn)	99	76*	-3	-1	97	101
O=C(Nc1cccn(Cc2c(Cl)cccc2Cl)c1=O)c1c(Cl)cccc1Cl	96	52*	2	-5	93	93
COc1ccc(-c2nnc(-c3ccc(N(C)C)cc3)o2)cc1	98	43	9	1	101	98
CC(C)CN(C(=O)CN1C(=O)NC2(CCc3ccccc32)C1=O)C1CCS(=O)(=O)C1 (stereo not drawn)	x	-4	0	x	x	99
O=C(Nc1ncc(Cc2ccc(SC(F)F)cc2)s1)c1ccc(OC(F)F)cc1	96	-110	68*	-1	100	94
CC(=O)Nc1ccc(S(=O)(=O)NCC(=O)OCC(=O)NCc2ccco2)cc1	x	5	3	x	x	101
CCCOc1ccc(C(=O)NNC(=S)NC(=O)c2cccs2)cc1	101	-21	113*	-1	100	101
Cc1ccc(S(=O)(=O)N2CCN(c3nn(C)c(=O)n(C)c3=O)CC2)cc1C	x	-6	0	x	x	96
C=CCNC(=O)N[C@@H](Cc1ccccc1)C(=O)OC	102	-8	-1	9	102	98
CCc1nc2ccccc2c(C(=O)OCC(=O)NC2CC2)c1C	x	-1	-2	x	x	98
O=c1cc(-c2ccccc2)oc2ccc3ccccc3c12	x	-10	3	x	x	98
COCc1cc(=O)[nH]c(Cc2c(Cl)cccc2Cl)n1	105	4	0	8	109	98
C=CCn1c(COc2ccccc2)nnc1SCC(=O)N/N=C/c1cc(Cl)ccc1O	100	60*	-1	1	101	108
COc1ccc(S(=O)(=O)N2CCCC(C(=O)NCc3ccc(F)cc3)C2)cc1 (stereo not drawn)	101	-4	0	7	106	94
CCCCN1C(=O)/C(=C/C=C2\SCCN2C)SC1=S	96	-111	81*	-8	92	117
N#C/C(=C\c1coc2ccc(O)cc2c1=O)C(=O)Nc1nc2ccccc2s1	91	-185	235*	1	90	167
O=C(COc1cccc2c1CCN(Cc1ccc(Br)cc1)C2=O)NCc1ccco1	102	64*	-1	10	96	95
c1ccc(-c2cc3ccccc3[nH]2)cc1	103	-36	1	3	107	95
CCN(CC)c1ccc2cc(C=O)c(=O)oc2c1	99	-230	309	16	109	141
C/C(=N\NC(=O)C(C)Oc1ccc([N+](=O)[O-])cc1)c1ccccn1 (stereo not drawn)	x	55*	0	x	x	109
O=C(Nc1ccccc1C(=O)Nc1nnc(C(F)(F)F)s1)c1ccccc1	121	37	60*	14	110	94
SMILES	MEKK3 PB1 HTS	CRFR2-BP antag	CRFBP-R2 agonist	MEKK2 mut-MEK5	MEKK2 WT-MEK5	ABCB6 inh 2
COc1ccc2nc(/N=C/c3c(C)[nH]n(-c4ccc(C)cc4C)c3=O)sc2c1	127	15	65*	-1	98	95
O=C(NCCCN1CCCCC1)c1ccc2c(=O)n(CCc3ccccc3)c(=O)[nH]c2c1	x	-17	6	x	x	100
COc1ccc(/C=C2\S/C(=N/S(=O)(=O)c3cccs3)NC2=O)cc1	108	69*	0	0	104	95
CCN(CC)C(=O)c1ccc(/C=C/c2c[nH]c3ccccc23)[n+](C)c1	98	-15	54*	-4	102	199
CCN1CCN(CCCNC(=O)c2ccc(/C=C3/Oc4ccccc4N(Cc4cccc(C)c4)C3=O)cc2)CC1	105	-10	0	34*	169*	102
O=S(=O)(NCC1(N2CCOCC2)CCCCC1)c1ccc(F)c(F)c1F	x	-13	0	x	x	95
Cc1cccc(NC(=O)c2cnccn2)c1	107	8	-1	1	105	100
CSC(=S)N/N=C/c1ccccc1	95	26	-2	-5	95	98
c1ccc(-c2cc3nccc(-c4ccccn4)n3n2)cc1	101	60*	-2	0	91	95
COc1ccc(S(=O)(=O)Nc2nc3ccccc3nc2NCc2ccc3c(c2)OCO3)cc1	126	57*	-1	1	108	97
C[C@@H](c1ccccc1)N1C[C@H]2CCCN2c2cc(Br)ccc2S1(=O)=O	x	0	1	x	x	101
c1ccc(C(c2nnnn2Cc2cccs2)N2CCN(C3CCCC3)CC2)cc1 (stereo not drawn)	106	65*	-3	3	105	94
O=C(O)CCCNc1cc(N2CCN(C(=O)c3ccco3)CC2)c2noc3c2c1C(=O)c1ccccc1-3	67*[inhibitor]	9	8	-11	60*[inhibitor]	104
Cc1ccc(-n2nnnc2SCC(=O)Nc2cccnc2Cl)cc1	97	53*	10	1	97	99
COC(=O)C1CC(Cl)CN1c1ncc(C(F)(F)F)cc1Cl (stereo not drawn)	101	52*	-2	-2	98	92
CC(C)(C)OC(=O)NC1CNNC1=O (stereo not drawn)	x	-4	0	x	x	94
O=C1c2cccc3c(N4CCCCC4)ccc(c23)C(=O)N1c1ccc(O)cc1	96	-277	224*	1	86	169
O=C1NC(=S)S/C1=C\c1cc(Cl)cc(Cl)c1O	x	-57	83*	x	x	113
O=C(O)Cc1sc(-c2ccccc2)nc1-c1ccc(Cl)cc1	x	33	1	x	x	98
C=CCOc1cccc(CNc2ccc3[nH]c(=O)[nH]c3c2)c1	101	91*	0	0	97	94
